From PubChem BioAssay AID1159580 (chemical genetic matrix, 2015)
Values joined by “and” are separate entries in the source; they are usually repeats but may differ in a detail not shown here. Identical values can stand only once. Hit rate of the full screen: of about 5,500 compounds, about 2,000 (36%) were called active. Not shown: some 18% with an inconclusive outcome. Rule as the data show it: active = normalized growth mostly below about 0.91 (no sharp cut-off); inconclusive = no clear call, values can overlap the other calls; inactive = mostly above about 0.92. The list shows a part of the results.

Assay: chemical genetic growth profiling, strain panel (AID 1159580);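 also: tested at 20 µM; growth read once vehicle control cultures reached saturation at 30 °C; 1 = growth at the plate median or of vehicle wells; lower values mean less growth of the strain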
Settings: growth OD

Measured: normalized growth

CC1COc2c(N3CCN(C)CC3)c(F)cc3c(=O)c(C(=O)O)cn1c23 (stereo not drawn)
inactive: S. cerevisiae deletion strains, locus YJR066W, strain TOR1, stronger effect = lower value 0.948 | S. cerevisiae deletion strains, locus YKL009W, strain mrt4, stronger effect = lower value 1.03 | S. cerevisiae deletion strains, locus YKL068W, stronger effect = lower value 1.02 | S. cerevisiae deletion strains, locus YKL085W, strain MDH1 (second series), stronger effect = lower value 1 | S. cerevisiae deletion strains, locus YKL085W, strain MDH1, stronger effect = lower value 1 | S. cerevisiae deletion strains, locus YKL160W, strain elf1, stronger effect = lower value 0.971 | S. cerevisiae deletion strains, locus YKL190W, strain CNB1, stronger effect = lower value 1.01 | S. cerevisiae deletion strains, locus YKR001C, strain vps1, stronger effect = lower value 1.03 | S. cerevisiae deletion strains, locus YKR026C, strain gcn3, stronger effect = lower value 0.988 | S. cerevisiae deletion strains, locus YKR091W, strain srl3, stronger effect = lower value 0.984 | S. cerevisiae deletion strains, locus YLL001W, strain dnm1, stronger effect = lower value 0.958 | S. cerevisiae deletion strains, locus YLL026W, stronger effect = lower value 0.998 | S. cerevisiae deletion strains, locus YLL041C, strain sdh2, stronger effect = lower value 0.987 | S. cerevisiae deletion strains, locus YLR027C, strain aat2, stronger effect = lower value 0.997 | S. cerevisiae deletion strains, locus YLR039C, strain RIC1, stronger effect = lower value 1.03 | S. cerevisiae deletion strains, locus YLR058C, strain SHM2, stronger effect = lower value 1.01 | S. cerevisiae deletion strains, locus YLR102C, strain apc9, stronger effect = lower value 1.02 | S. cerevisiae deletion strains, locus YLR113W, strain HOG1, stronger effect = lower value 0.942 | S. cerevisiae deletion strains, locus YLR221C, strain rsa3, stronger effect = lower value 0.979 | S. cerevisiae deletion strains, locus YLR258W, strain gsy2, stronger effect = lower value 0.994 | S. cerevisiae deletion strains, locus YLR262C, strain YPT6 (second series), stronger effect = lower value 0.966 | S. cerevisiae deletion strains, locus YLR262C, strain YPT6, stronger effect = lower value 1.07 | S. cerevisiae deletion strains, locus YLR268W, strain sec22, stronger effect = lower value 1.01 | S. cerevisiae deletion strains, locus YLR320W, strain mms22, stronger effect = lower value 0.961 | S. cerevisiae deletion strains, locus YLR330W, strain CHS5, stronger effect = lower value 1.01 | S. cerevisiae deletion strains, locus YLR342W, strain FKS1 (second series), stronger effect = lower value 1 | S. cerevisiae deletion strains, locus YLR342W, strain FKS1, stronger effect = lower value 0.976 | S. cerevisiae deletion strains, locus YLR357W, strain rsc2, stronger effect = lower value 0.967 | S. cerevisiae deletion strains, locus YLR370C, strain arc18, stronger effect = lower value 0.98 | S. cerevisiae deletion strains, locus YLR371W, strain rom2, stronger effect = lower value 1.02 | S. cerevisiae deletion strains, locus YLR384C, strain iki3, stronger effect = lower value 0.965 | S. cerevisiae deletion strains, locus YLR418C, strain cdc73, stronger effect = lower value 1.02 | S. cerevisiae deletion strains, locus YML016C, strain PPZ1, stronger effect = lower value 1 | S. cerevisiae deletion strains, locus YML032C, strain rad52, stronger effect = lower value 1.01 | S. cerevisiae deletion strains, locus YML120C, strain ndi1, stronger effect = lower value 0.984 | S. cerevisiae deletion strains, locus YML124C, strain tub3, stronger effect = lower value 1.01 | S. cerevisiae deletion strains, locus YMR058W, strain fet3, stronger effect = lower value 0.985 | S. cerevisiae deletion strains, locus YMR078C, strain ctf18, stronger effect = lower value 1.01 | S. cerevisiae deletion strains, locus YMR125W, strain sto1, stronger effect = lower value 0.981 | S. cerevisiae deletion strains, locus YMR129W, stronger effect = lower value 0.99 | S. cerevisiae deletion strains, locus YMR205C, strain PFK2, stronger effect = lower value 0.959 | S. cerevisiae deletion strains, locus YMR223W, strain ubp8, stronger effect = lower value 1.02 | S. cerevisiae deletion strains, locus YMR231W, strain pep5, stronger effect = lower value 0.981 | S. cerevisiae deletion strains, locus YMR307W, strain GAS1, stronger effect = lower value 1.09 | S. cerevisiae deletion strains, locus YNL067W, strain RPL9B, stronger effect = lower value 1 | S. cerevisiae deletion strains, locus YNL071W, strain lat1, stronger effect = lower value 0.987 | S. cerevisiae deletion strains, locus YNL128W, strain TEP1, stronger effect = lower value 1.03 | S. cerevisiae deletion strains, locus YNL153C, strain GIM3, stronger effect = lower value 1.05 | S. cerevisiae deletion strains, locus YNL183C, strain NPR1, stronger effect = lower value 0.928 | S. cerevisiae deletion strains, locus YNL197C, strain WHI3, stronger effect = lower value 1.01 | S. cerevisiae deletion strains, locus YNL209W, strain ssb2, stronger effect = lower value 0.988 | S. cerevisiae deletion strains, locus YNL224C, strain SQS1, stronger effect = lower value 1.01 | S. cerevisiae deletion strains, locus YNL233W, strain BNI4, stronger effect = lower value 1 | S. cerevisiae deletion strains, locus YNL248C, strain rpa49, stronger effect = lower value 0.982 | S. cerevisiae deletion strains, locus YNL250W, strain rad50, stronger effect = lower value 1.01 | S. cerevisiae deletion strains, locus YNL271C, strain bni1, stronger effect = lower value 1.02 | S. cerevisiae deletion strains, locus YNL298W, strain CLA4, stronger effect = lower value 1.02 | S. cerevisiae deletion strains, locus YNL307C, strain MCK1, stronger effect = lower value 1.02 | S. cerevisiae deletion strains, locus YNL322C, strain KRE1 (second series), stronger effect = lower value 0.978 | S. cerevisiae deletion strains, locus YNL322C, strain KRE1, stronger effect = lower value 0.995 | S. cerevisiae deletion strains, locus YNR049C, strain mso1, stronger effect = lower value 0.986 | S. cerevisiae deletion strains, locus YNR052C, strain pop2, stronger effect = lower value 1.03 | S. cerevisiae deletion strains, locus YOL006C, strain TOP1, stronger effect = lower value 1.02 | S. cerevisiae deletion strains, locus YOL012C, strain htz1 1.78 | S. cerevisiae deletion strains, locus YOL147C, strain pex11, stronger effect = lower value 1.01 | S. cerevisiae deletion strains, locus YOR001W, strain rrp6, stronger effect = lower value 1.01 | S. cerevisiae deletion strains, locus YOR061W, strain CKA2, stronger effect = lower value 1.01 | S. cerevisiae deletion strains, locus YOR069W, strain VPS5, stronger effect = lower value 1 | S. cerevisiae deletion strains, locus YOR070C, strain gyp1, stronger effect = lower value 0.994 | S. cerevisiae deletion strains, locus YOR080W, strain dia2, stronger effect = lower value 0.984 | S. cerevisiae deletion strains, locus YOR083W, strain WHI5 (second series), stronger effect = lower value 1.02 | S. cerevisiae deletion strains, locus YOR083W, strain WHI5, stronger effect = lower value 0.953 | S. cerevisiae deletion strains, locus YOR106W, strain vam3, stronger effect = lower value 0.971 | S. cerevisiae deletion strains, locus YOR136W, strain idh2, stronger effect = lower value 1.01 | S. cerevisiae deletion strains, locus YOR144C, strain elg1, stronger effect = lower value 1.01 | S. cerevisiae deletion strains, locus YOR184W, strain ser1, stronger effect = lower value 1.02 | S. cerevisiae deletion strains, locus YOR231W, strain MKK1, stronger effect = lower value 0.972 | S. cerevisiae deletion strains, locus YOR265W, strain rbl2, stronger effect = lower value 0.989 | S. cerevisiae deletion strains, locus YOR270C, strain vph1, stronger effect = lower value 0.965 | S. cerevisiae deletion strains, locus YOR290C, strain snf2, stronger effect = lower value 0.985 | S. cerevisiae deletion strains, locus YOR316C, strain cot1, stronger effect = lower value 1.01 | S. cerevisiae deletion strains, locus YPL051W, strain arl3, stronger effect = lower value 0.98 | S. cerevisiae deletion strains, locus YPL055C, strain LGE1, stronger effect = lower value 1.03 and 1.01 | S. cerevisiae deletion strains, locus YPL078C, strain atp4, stronger effect = lower value 0.966 | S. cerevisiae deletion strains, locus YPL106C, strain sse1, stronger effect = lower value 0.965 | S. cerevisiae deletion strains, locus YPL240C, strain hsp82, stronger effect = lower value 0.999 | S. cerevisiae deletion strains, locus YPL256C, strain CLN2, stronger effect = lower value 1 | S. cerevisiae deletion strains, locus YPR119W, strain clb2, stronger effect = lower value 1.01 | S. cerevisiae deletion strains, locus YPR141C, strain kar3, stronger effect = lower value 1.01 | S. cerevisiae deletion strains, locus YPR163C, strain tif3, stronger effect = lower value 1.01 | S. cerevisiae deletion strains, locus YPR167C, strain met16, stronger effect = lower value 1.01 | S. cerevisiae deletion strains, strain wtn01, stronger effect = lower value 1.01 | S. cerevisiae strains, strain wild type, stronger effect = lower value 1.01
